# Assays:
# [1] = molecular target: Tyrosine-protein kinase SYK (Homo sapiens) (UniProt P43405); conditions: at 10 µM
# [2] = molecular target: T1, Mitogen-activated protein kinase kinase kinase 7 (Homo sapiens) (UniProt O43318); conditions: at 1 µM
# T1 sequence (whole entry): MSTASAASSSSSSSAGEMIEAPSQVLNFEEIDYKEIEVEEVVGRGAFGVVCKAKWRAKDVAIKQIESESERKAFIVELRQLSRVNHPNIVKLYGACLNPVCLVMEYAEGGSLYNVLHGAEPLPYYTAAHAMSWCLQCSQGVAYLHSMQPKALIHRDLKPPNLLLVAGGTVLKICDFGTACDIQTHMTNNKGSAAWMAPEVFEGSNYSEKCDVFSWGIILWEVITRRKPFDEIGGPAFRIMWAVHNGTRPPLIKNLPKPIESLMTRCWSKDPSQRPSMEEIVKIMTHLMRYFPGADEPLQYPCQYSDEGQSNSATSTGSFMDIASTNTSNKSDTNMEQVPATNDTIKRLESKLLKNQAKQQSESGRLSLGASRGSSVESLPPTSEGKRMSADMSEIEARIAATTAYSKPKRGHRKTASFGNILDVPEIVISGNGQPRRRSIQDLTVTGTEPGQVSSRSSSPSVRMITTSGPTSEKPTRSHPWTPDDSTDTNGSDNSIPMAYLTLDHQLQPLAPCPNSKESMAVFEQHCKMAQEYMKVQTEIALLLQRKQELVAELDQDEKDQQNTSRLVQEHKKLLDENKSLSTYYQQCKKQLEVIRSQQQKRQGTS
# [3] = molecular target: T1, Mitogen-activated protein kinase kinase kinase 7 (Homo sapiens); conditions: at 10 µM
# [4] = molecular target: T2, Serine/threonine-protein kinase TAO1 (Homo sapiens) (UniProt Q7L7X3); conditions: at 1 µM
# T2 sequence (whole entry): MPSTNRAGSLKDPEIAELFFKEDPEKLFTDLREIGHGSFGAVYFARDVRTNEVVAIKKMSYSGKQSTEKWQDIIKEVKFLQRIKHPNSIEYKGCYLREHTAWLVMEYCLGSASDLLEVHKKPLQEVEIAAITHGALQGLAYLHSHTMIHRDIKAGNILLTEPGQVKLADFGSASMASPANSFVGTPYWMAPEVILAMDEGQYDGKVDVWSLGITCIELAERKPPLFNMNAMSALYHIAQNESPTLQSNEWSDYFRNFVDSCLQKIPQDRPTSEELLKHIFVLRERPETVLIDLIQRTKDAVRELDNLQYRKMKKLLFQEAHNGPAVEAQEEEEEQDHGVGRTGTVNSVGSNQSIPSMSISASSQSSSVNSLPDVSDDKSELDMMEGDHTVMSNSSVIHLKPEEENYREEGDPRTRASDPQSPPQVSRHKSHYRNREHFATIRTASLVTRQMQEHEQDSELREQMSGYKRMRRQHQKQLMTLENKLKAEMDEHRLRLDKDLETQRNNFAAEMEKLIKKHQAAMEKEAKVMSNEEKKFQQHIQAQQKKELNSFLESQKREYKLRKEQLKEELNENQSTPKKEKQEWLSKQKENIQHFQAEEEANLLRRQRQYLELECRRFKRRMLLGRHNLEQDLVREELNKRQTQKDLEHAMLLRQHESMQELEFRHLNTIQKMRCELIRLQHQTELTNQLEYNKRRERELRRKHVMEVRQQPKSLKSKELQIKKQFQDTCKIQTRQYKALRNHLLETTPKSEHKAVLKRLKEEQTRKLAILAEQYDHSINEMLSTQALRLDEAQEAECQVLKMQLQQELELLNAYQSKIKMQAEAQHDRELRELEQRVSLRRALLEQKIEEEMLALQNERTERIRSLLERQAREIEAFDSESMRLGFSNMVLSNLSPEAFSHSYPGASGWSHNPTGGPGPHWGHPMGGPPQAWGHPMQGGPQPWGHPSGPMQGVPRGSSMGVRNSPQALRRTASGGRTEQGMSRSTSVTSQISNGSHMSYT
# [5] = molecular target: T2, Serine/threonine-protein kinase TAO1 (Homo sapiens); conditions: at 10 µM
# [6] = molecular target: T3, Serine/threonine-protein kinase TAO2 (Homo sapiens) (UniProt Q9UL54); conditions: at 1 µM
# T3 sequence (whole entry): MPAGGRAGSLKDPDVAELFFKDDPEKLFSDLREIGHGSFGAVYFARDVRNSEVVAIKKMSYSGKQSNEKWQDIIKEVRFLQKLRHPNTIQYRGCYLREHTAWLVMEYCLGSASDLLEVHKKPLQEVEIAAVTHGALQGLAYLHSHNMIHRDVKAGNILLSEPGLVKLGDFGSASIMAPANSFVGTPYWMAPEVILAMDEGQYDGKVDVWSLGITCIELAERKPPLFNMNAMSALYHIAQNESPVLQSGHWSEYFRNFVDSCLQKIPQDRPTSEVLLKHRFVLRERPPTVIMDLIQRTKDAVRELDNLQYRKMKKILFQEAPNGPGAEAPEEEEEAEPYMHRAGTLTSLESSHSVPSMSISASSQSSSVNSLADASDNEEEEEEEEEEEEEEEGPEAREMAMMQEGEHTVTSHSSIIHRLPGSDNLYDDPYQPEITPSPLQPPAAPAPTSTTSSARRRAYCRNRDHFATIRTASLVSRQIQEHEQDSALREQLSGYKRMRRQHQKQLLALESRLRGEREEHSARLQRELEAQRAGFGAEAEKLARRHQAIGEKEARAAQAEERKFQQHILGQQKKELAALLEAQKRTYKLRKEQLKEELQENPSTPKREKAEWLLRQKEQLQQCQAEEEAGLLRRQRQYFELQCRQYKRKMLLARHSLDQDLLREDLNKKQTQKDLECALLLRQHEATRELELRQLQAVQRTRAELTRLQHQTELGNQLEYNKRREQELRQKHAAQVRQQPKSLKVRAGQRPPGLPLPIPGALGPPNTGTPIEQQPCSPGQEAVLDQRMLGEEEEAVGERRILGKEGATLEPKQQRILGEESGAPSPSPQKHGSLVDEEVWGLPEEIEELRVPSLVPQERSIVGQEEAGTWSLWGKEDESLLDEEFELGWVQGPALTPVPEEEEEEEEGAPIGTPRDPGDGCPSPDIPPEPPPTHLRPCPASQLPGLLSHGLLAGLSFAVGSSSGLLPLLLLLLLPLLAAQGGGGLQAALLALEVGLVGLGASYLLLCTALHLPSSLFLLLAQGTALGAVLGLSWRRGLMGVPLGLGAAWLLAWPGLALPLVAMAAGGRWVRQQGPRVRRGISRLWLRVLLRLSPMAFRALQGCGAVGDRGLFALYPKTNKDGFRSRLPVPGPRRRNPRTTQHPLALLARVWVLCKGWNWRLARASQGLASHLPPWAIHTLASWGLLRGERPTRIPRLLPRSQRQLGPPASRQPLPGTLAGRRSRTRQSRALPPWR
# [7] = molecular target: T3, Serine/threonine-protein kinase TAO2 (Homo sapiens); conditions: at 10 µM
# [8] = molecular target: T4, Serine/threonine-protein kinase TAO3 (Homo sapiens) (UniProt Q9H2K8); conditions: at 1 µM
# T4 sequence (whole entry): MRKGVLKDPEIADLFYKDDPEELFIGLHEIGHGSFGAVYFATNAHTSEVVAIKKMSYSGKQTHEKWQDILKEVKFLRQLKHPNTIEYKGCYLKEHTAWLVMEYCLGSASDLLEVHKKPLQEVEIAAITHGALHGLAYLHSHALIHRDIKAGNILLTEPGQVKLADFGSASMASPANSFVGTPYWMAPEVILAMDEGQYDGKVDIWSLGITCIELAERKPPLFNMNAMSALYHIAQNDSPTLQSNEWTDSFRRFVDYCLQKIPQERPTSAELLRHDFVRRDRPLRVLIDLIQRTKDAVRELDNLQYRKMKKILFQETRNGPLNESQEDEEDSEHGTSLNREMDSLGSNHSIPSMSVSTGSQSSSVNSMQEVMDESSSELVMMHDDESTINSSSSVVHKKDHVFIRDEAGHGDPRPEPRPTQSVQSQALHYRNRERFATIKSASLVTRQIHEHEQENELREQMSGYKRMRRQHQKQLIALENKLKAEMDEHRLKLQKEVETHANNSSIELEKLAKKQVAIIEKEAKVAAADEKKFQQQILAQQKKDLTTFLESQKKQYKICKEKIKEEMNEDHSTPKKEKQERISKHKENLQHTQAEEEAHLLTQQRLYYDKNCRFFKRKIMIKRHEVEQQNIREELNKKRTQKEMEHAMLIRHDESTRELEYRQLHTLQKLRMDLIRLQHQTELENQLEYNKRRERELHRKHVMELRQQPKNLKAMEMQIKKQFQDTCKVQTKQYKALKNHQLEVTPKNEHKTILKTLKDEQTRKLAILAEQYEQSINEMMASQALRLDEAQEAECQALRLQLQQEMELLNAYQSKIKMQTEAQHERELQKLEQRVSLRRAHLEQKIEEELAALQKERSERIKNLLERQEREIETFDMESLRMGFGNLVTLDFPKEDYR
# [9] = molecular target: T4, Serine/threonine-protein kinase TAO3 (Homo sapiens); conditions: at 10 µM
# [10] = molecular target: T5, Serine/threonine-protein kinase TBK1 (Homo sapiens) (UniProt Q9UHD2); conditions: at 1 µM
# T5 sequence (whole entry): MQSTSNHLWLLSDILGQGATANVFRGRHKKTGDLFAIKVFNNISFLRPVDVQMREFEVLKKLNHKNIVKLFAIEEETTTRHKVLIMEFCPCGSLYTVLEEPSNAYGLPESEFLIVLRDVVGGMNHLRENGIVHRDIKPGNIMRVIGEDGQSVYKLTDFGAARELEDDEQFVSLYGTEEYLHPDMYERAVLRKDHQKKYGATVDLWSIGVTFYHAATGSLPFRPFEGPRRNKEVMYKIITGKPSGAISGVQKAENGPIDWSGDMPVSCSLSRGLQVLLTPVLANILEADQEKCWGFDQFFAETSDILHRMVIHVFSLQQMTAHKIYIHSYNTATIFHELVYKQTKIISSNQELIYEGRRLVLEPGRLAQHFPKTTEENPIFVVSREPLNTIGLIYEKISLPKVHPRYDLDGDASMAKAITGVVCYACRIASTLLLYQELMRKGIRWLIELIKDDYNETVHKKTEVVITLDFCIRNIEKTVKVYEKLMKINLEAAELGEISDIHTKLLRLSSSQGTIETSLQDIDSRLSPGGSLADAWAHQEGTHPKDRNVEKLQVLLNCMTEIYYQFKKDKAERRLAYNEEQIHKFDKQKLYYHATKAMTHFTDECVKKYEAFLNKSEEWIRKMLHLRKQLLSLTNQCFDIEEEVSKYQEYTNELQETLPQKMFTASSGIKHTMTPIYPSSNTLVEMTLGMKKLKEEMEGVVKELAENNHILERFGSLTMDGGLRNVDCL
compound,measurement,setting,value
COc1cccc(-c2cc(=O)c3ccccc3o2)c1N,residual activity,[1],113%
same,residual activity,[2],101%
same,residual activity,[3],98%
same,residual activity,[4],99%
same,residual activity,[5],85%
same,residual activity,[6],112%
same,residual activity,[7],92%
same,residual activity,[8],95%
same,residual activity,[9],87%
same,residual activity,[10],97%

# — ChEMBL document CHEMBL2218924, “A broad activity screen in support of a chemogenomic map for kinase signalling research and drug discovery” (Biochem J, 2013)
